Reference: PubChem BioAssay AID1159580 (chemical genetic matrix, 2015)
“And” between values parts separate entries of the source, which are not always exact repeats. Equal values may be shown once. In all, about 5,500 compounds went through this assay and about 2,000 (36%) were called active. Roughly 18% stayed inconclusive and do not appear here. Rule as the data show it: active = normalized growth mostly below about 0.91 (no sharp cut-off); inconclusive = no clear call, values can overlap the other calls; inactive = mostly above about 0.92. The list shows a part of the results.

Assay: chemical genetic growth profiling, strain panel (AID 1159580);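 also: tested at 20 µM; growth read once vehicle control cultures reached saturation at 30 °C; 1 = growth at the plate median or of vehicle wells; lower values mean less growth of the strain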
Conditions: S. cerevisiae deletion strains, growth OD

Measured: normalized growth

C[C@@H]1CC2C3CCC4=CC(=O)C=C[C@]4(C)[C@@]3(F)[C@@H](O)C[C@]2(C)[C@@]1(O)C(=O)COP(=O)(O)O (stereo partly drawn)
inactive: locus YAL021C, strain ccr4, active compounds read low 0.961 | locus YAL026C, strain drs2, active compounds read low 0.985 | locus YAL030W, strain snc1, active compounds read low 0.996 | locus YBL061C, strain skt5, active compounds read low 0.978 | locus YBR009C, strain hhf1, active compounds read low 0.976 | locus YBR021W, strain FUR4, active compounds read low 1.02 | locus YBR023C, strain chs3, active compounds read low 0.981 | locus YBR171W, strain sec66, active compounds read low 0.944 | locus YBR229C, strain ROT2, active compounds read low 1 | locus YBR231C, strain swc5, active compounds read low 0.955 | locus YBR279W, strain paf1, active compounds read low 0.989 | locus YCL011C, strain gbp2, active compounds read low 0.997 | locus YCL016C, strain dcc1, active compounds read low 1.02 | locus YCL029C, strain bik1, active compounds read low 1.01 | locus YCL061C, strain MRC1, active compounds read low 0.971 | locus YCL069W, strain vba3, active compounds read low 0.996 | locus YCR088W, strain abp1, active compounds read low 0.975 | locus YDL005C, strain med2, active compounds read low 0.987 | locus YDL035C, strain GPR1, active compounds read low 1.03 | locus YDL040C, strain nat1, active compounds read low 0.964 | locus YDL074C, strain BRE1, active compounds read low 1.02 | locus YDL101C, strain DUN1, active compounds read low 1.01 | locus YDL134C, strain PPH21, active compounds read low 1.02 | locus YDL185W, strain tfp1, active compounds read low 1 | locus YDL192W, strain arf1, active compounds read low 1.01 | locus YDR001C, strain nth1, active compounds read low 0.94 | locus YDR069C, strain doa4, active compounds read low 0.942 | locus YDR101C, strain arx1, active compounds read low 0.996 | locus YDR137W, strain rgp1, active compounds read low 0.97 | locus YDR159W, strain sac3, active compounds read low 0.961 | locus YDR162C, strain NBP2, active compounds read low 1.02 | locus YDR195W, strain ref2 0.936 | locus YDR297W, strain sur2, active compounds read low 0.979 | locus YDR318W, strain mcm21, active compounds read low 0.992 | locus YDR334W, strain swr1, active compounds read low 0.943 | locus YDR335W, strain msn5, active compounds read low 0.949 | locus YDR388W, active compounds read low 1 | locus YDR392W, strain spt3, active compounds read low 1.06 | locus YDR502C, strain sam2, active compounds read low 1.01 | locus YEL003W, strain gim4, active compounds read low 0.98 | locus YEL037C, strain rad23, active compounds read low 0.978 | locus YEL061C, strain CIN8 (second series), active compounds read low 0.961 | locus YEL061C, strain CIN8, active compounds read low 1.01 | locus YER015W, strain faa2, active compounds read low 0.98 | locus YER016W, strain bim1, active compounds read low 1.02 | locus YER110C, active compounds read low 1.01 | locus YER111C, strain swi4, active compounds read low 0.98 | locus YER155C, strain BEM2 (second series), active compounds read low 0.972 | locus YER155C, strain BEM2, active compounds read low 1.01 | locus YER167W, strain BCK2, active compounds read low 1.01 | locus YFR010W, strain ubp6, active compounds read low 0.936 | locus YGL078C, strain dbp3, active compounds read low 1.01 | locus YGL086W, strain mad1, active compounds read low 1.02 | locus YGL167C, strain pmr1, active compounds read low 0.954 | locus YGL173C, strain kem1, active compounds read low 1 | locus YGL227W, strain vid30, active compounds read low 0.972 | locus YGL240W, strain doc1, active compounds read low 0.957 | locus YGL248W, strain PDE1, active compounds read low 0.998 | locus YGL253W, strain hxk2, active compounds read low 0.99 | locus YGR135W, strain pre9, active compounds read low 1 | locus YGR229C, strain SMI1, active compounds read low 1.01 | locus YGR252W, strain gcn5, active compounds read low 0.929 | locus YHR013C, strain ard1, active compounds read low 1 | locus YHR027C, strain rpn1, active compounds read low 0.982 | locus YHR030C, strain SLT2, active compounds read low 1.01 and 0.995 | locus YHR079C, strain IRE1 (second series), active compounds read low 0.992 | locus YHR079C, strain IRE1, active compounds read low 1 | locus YHR094C, strain hxt1, active compounds read low 1 | locus YHR129C, strain ARP1, active compounds read low 1.01 | locus YHR142W, strain chs7, active compounds read low 0.976 | locus YHR200W, strain rpn10, active compounds read low 1 | locus YIL066C, strain RNR3, active compounds read low 1.03 | locus YIL073C, strain SPO22, active compounds read low 1.02 | locus YIL125W, strain kgd1, active compounds read low 0.994 | locus YIR030C, strain dcg1, active compounds read low 1.01 | locus YJL092W, strain hpr5, active compounds read low 0.987 | locus YJL095W, strain BCK1 (second series), active compounds read low 0.982 | locus YJL095W, strain BCK1, active compounds read low 1.01 and 0.997 | locus YJL115W, strain asf1, active compounds read low 0.959 | locus YJL129C, strain trk1, active compounds read low 0.942 | locus YJL134W, strain LCB3, active compounds read low 1.01 | locus YJL154C, strain vps35, active compounds read low 0.952 | locus YJL164C, strain tpk1, active compounds read low 1.02 | locus YJL166W, strain qcr8, active compounds read low 0.917 | locus YJL168C, strain set2, active compounds read low 0.992 | locus YJL187C, strain SWE1 (second series), active compounds read low 1.01 | locus YJL187C, strain SWE1, active compounds read low 0.988 | locus YJR043C, strain POL32, active compounds read low 1.02
